Assay outcomes (PubChem BioAssay)
HEK cytotox = kills HEK 293 cells; HEK 293 viability, ATP luminescence (CellTiter-Glo), 48-72 h; Potency, µM (series often up to 115 µM), usual class: inhibitors; 94,000 compounds, 6.6% hits; AID 1345083; also: nearly all actives have a fitted effect of over 60% in size
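250 HEK 293 cells/well; compound by pintool; incubated 48 or 72 hr at 37 degree Celsius; CellTiter-Glo added, 10 min RT, luminescence imaged.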
NPR1 antag = antagonists of human natriuretic peptide receptor Npr1; P16066; HEK293 hNpr1 GloSensor cGMP, ANP-stimulated luminescence; Potency, µM (top dose mostly 46.3 µM), hits mostly inhibitors; 76,000 compounds, 1.6% hits; calls by dose curve; also: nearly all actives have a fitted effect of over 60% in size
Target sequence (P16066 whole entry, looked up): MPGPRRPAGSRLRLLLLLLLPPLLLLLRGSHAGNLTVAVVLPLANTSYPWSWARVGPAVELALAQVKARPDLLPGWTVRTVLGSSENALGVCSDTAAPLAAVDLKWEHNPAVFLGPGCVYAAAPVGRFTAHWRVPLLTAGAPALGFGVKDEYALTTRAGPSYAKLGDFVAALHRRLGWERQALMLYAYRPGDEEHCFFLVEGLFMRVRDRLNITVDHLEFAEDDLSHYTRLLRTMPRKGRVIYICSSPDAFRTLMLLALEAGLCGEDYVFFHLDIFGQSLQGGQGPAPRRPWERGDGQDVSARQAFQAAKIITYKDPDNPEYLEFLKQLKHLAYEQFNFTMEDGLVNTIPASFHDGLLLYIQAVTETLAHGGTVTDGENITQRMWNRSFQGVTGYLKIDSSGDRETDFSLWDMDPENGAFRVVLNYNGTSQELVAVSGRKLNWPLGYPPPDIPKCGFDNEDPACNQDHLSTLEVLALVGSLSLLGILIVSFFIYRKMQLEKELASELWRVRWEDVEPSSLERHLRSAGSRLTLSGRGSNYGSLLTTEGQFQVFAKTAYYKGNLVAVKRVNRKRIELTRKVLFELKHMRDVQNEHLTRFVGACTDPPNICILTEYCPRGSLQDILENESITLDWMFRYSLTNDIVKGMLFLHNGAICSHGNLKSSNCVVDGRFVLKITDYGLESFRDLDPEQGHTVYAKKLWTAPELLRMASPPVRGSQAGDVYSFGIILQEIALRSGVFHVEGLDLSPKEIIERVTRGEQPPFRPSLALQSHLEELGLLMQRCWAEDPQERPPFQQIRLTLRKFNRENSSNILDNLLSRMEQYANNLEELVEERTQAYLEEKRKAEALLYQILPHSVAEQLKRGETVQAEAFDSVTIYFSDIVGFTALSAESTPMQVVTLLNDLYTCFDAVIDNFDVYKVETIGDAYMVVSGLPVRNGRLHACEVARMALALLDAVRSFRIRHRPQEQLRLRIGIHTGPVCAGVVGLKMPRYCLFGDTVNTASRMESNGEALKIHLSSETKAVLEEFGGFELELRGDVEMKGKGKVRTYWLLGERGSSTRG
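HEK293 cells stably expressing human Npr1 and cGMP GloSensor pGS-40F, loaded 2 h with 2% GloSensor reagent, given compound 30 min at room temperature. Luminescence read before and 20 min after 0.1 nM hNppA.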
GPT2 inhibitor = GPT2 alanine aminotransferase inhibition; Q8TD30; Recombinant GPT2, coupled pyruvate oxidase/HRP Amplex Red fluorescence; Potency, µM (top dose mostly 57.7 µM), most hits filed as inhibitors; 100,000 compounds, 0.25% hits; also: nearly all actives have a fitted effect of over 60% in size
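Fluorescence read-out: pyruvate from GPT2 turnover coupled to pyruvate oxidase, HRP and Amplex Red (0.2mM ThPP, 0.2U/mL PO and HRP, 50uM Amplex final). Substrates 250uM a-KG, 2mM L-alanine; enzyme 10ng/uL; 30 min RT.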
3T3 cytotox = NIH 3T3 cell cytotoxicity. 94,000 compounds, 4.3% hits. Potency, µM (top dose mostly 96.7 µM), hits mostly inhibitors. NIH 3T3 viability, CellTiter-Glo ATP luminescence, 48-72 h. AID 1345082; also: nearly all actives have a fitted effect of over 55% in size
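Mouse fibroblast NIH 3T3 cells, 400 per well, received compound via pintool and were incubated for 48 or 72 hr prior to CellTiter-Glo ATP luminescence measurement.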
FLuc inh = Photinus pyralis luciferase inhibition | Potency, µM (titrated, usually from 115 µM), actives largely listed as inhibitors | P08659 | purified P. pyralis luciferase, luminescence, biochemical | AID 1347043 | 76,000 compounds, 2.5% hits; also: nearly all actives have a fitted effect of over 65% in size
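Biochemical qHTS: compound (6-point titration) added to 10uM D-luciferin plus 10uM ATP in Tris acetate pH 7.5 buffer with Mg, Tween-20 and BSA, then purified enzyme at 10nM; light output imaged.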
A number is an active result; - = inactive; ? = inconclusive; . = no result shown; [ ] = dose if it differs, or a comment. Hits are enriched below; roughly 10% of the tested compounds scored in any of these assays. Unless noted, calls follow the shape of the dose curve; as a rule, active = well fitted curve in the direction sought with a large enough effect; inconclusive = small, poorly fitted or top-dose-only effect, or another doubt; inactive = no such curve, though single readings can be large; an effect the other way counts as inactive or inconclusive.

SMILES	HEK cytotox	NPR1 antag	GPT2 inhibitor	3T3 cytotox	FLuc inh
CC(=O)Nc1ccc(C(=O)N2CCC3(CC2)N=C(c2ccccc2)NO3)cc1	-	-	-	-	35µM
CC(C)C[C@@H]1N[C@H](C(=O)NCc2ccccc2Cl)Cc2c[nH]c3cccc1c23	28µM	-	-	32µM	-
COc1ccnc(-c2nnc3ccc(NC4CCOCC4)nn23)c1	-	-	-	79µM	-
COc1ccccc1OCCC1CCN(C(=O)NCC(C)C)C1 (centres undefined)	-	-	-	-	-
O=C(NC1CC1)c1nc(-c2cccc(C(F)(F)F)c2)c2cnccn12	79µM	-	-	-	-
COCC(=O)NCc1cc2n(n1)CCCN(Cc1cc3ccccc3s1)C2	20µM	-	-	?	-
CC(C)Oc1ccc(C(=O)NC2CCN(c3cnn(CC4CC4)c(=O)c3)CC2)cc1	?	-	-	?	-
O=C(NCc1cccc(F)c1)C1CCCN(Cc2cccc(-c3ccc(F)cc3F)c2)C1 (centres undefined)	45µM	.	-	35µM	.
CC(C)c1ccc(CN2CC(CNc3cccnc3)C3(C2)CN(c2ccccc2)C3)cc1 (centres undefined)	50µM	?	-	35µM	-
Cc1nn(-c2ccc(C(F)(F)F)cc2)c(C)c1[C@@H]1C=C[C@@H](NC(=O)CCC(=O)O)C1	?	-	-	?	?
O=C(NCc1ccccc1F)c1nc2cccnc2n(Cc2ccccc2)c1=O	79.4µM	.	-	?	.
O=C(O)c1ccc(CN2Cc3[nH]cnc3C[C@H]2c2nc(-c3ccc(F)cc3)no2)cc1	-	-	-	-	-
COc1ccccc1-c1cccc(CN)c1	100µM	.	-	126µM	.
N#Cc1ccc(CN2C[C@@H]3C[C@H]2C(=O)N(Cc2ccccc2)c2ccccc2O3)cc1	50.1µM	?	-	?	-
COc1ccc(C(=O)N2CCc3cn(C)c4cccc(c34)C2)c(C)c1	22µM	-	-	?	-
O=C(NCCN[S+](=O)([O-])c1ccccc1)c1cccc(-c2ccc(C(F)(F)F)cc2)c1	10µM	.	-	22µM	.
COc1ccccc1-c1ccc2ncc(Nc3ccccc3F)n2n1	?	-	?	?	-
COc1ccc(NC(=O)Cn2c(N3CCCCC3)nc(C)c(C)c2=O)cc1Cl	25µM	-	-	?	-
CN(CCc1ccccn1)c1cc(C2CC(O)C2)ncn1 (centres undefined)	-	-	-[11.5 µM]	-	?
COCCCNc1ncnc2sc3c(c12)CCNC3	?	-	-	?	-
O=C(c1nc(-c2ccc(F)cc2)c2ccccn12)N1CCOCC1	112µM	-	-	-	-
Cc1nn(-c2ccc(C(C)(C)C)cc2)c(C)c1[C@@H]1C=C[C@@H](NC(=O)c2cccs2)C1	35µM	-	-	?	20µM
O=C(Nc1ccccc1F)C1CCCN(Cc2cccc(-c3ccc(F)cc3F)c2)C1 (centres undefined)	?	.	-	?	.
Cc1ccc(CC(=O)N2CCCN(c3cc(-c4ccc(C)c(C)c4)[nH]n3)CC2)cc1	32µM	?	?	32µM	-
Cc1ccc2oc([C@H]3CCN(C(=O)C4CC4)C3)nc2c1	?	-	-	-	35µM
SMILES	HEK cytotox	NPR1 antag	GPT2 inhibitor	3T3 cytotox	FLuc inh
OCc1ccc(-c2cc3c(ccn3Cc3cccnc3)c(C3=CCOCC3)n2)cc1	?	-	-	?	-
COc1cccc(-c2ncc3c(n2)OCCN(CC2CC2)C3=O)c1OC	-	-	-	89µM	-
CC(C)Cc1cc(C[C@@H]2C[C@H](NC3CCOCC3)C2(C)C)no1	-	-	-	-	-
O=C(NC1CCCN(c2ccnc3ccnn23)C1)c1ccc2c(c1)OCO2 (centres undefined)	35µM	.	-	?	.
O=C(C1CCCC1)N1CCC(C(=O)N2CCCC2c2nc3ccncc3[nH]2)CC1 (centres undefined)	-	.	-	-	.
O=C(NC1CC1)c1ccccc1OC1CN(Cc2cc(F)c(F)c(F)c2)C1	?	-	-	?	-
O=C(NCc1ccccc1Cl)C1CCN(Cc2ccccc2-c2ccccc2F)CC1	?	.	.	45µM	.
O=C(NCCc1ccc(F)cc1)C1CCCCN1Cc1ccc(-c2ccsc2)cc1 (centres undefined)	35µM	.	-	32µM	.
CC[C@H]1CN(C(C)=O)CC[C@H]1CC(=O)Nc1nccs1	112µM	-	?	100µM	-
COc1ccc(C(=O)N[C@@H]2C=C[C@@H](c3c(C)nn(-c4ccc(C(F)(F)F)cc4)c3C)C2)cc1	?	-	-	?	-
Cc1nn(Cc2ccccc2)c(C)c1[C@@H]1C=C[C@@H](NC(=O)c2cccs2)C1	?	-	-	?	-
Cc1noc(C)c1[S+](=O)([O-])N1CCCC(C(=O)N2CCC(c3nc4ncccc4[nH]3)CC2)C1 (centres undefined)	-	.	-	-	.
O=C1NC(=NC2CCCC2)C2(CCN(CC3CCCCC3)C2)N1c1cccnc1 (centres undefined)	?	.	-	?	.
O=C(NC1CC1)c1nc(-c2cc(Cl)cc(Cl)c2)c2ccccn12	?	-	-	-	-
Cc1csc(Nc2ccc3c(n2)CN(CCOc2ccccc2)C(=O)CO3)n1	?	-	?	?	-
O=C1NCCCC[C@@H]1NCc1ccccc1OCCCCN1CCOCC1	-	-	?	-	-
CN1C(=O)CCC2(CNC(=O)COc3ccccc3)CCC=C12 (centres undefined)	-	.	-	-	.
OC(c1cccc(C(F)(F)F)c1)c1nc(Nc2ccc(N3CCOCC3)cc2)n[nH]1 (centres undefined)	?	?	?	-	35.5µM
COc1ccc2nc(C[C@@H]3C[C@@H](C(C)C)[C@H](CNC(=O)CCCC(=O)O)C=C3C)[nH]c2c1	-	-	-	-	-
Cc1noc2c(NCCCn3ccnc3)cc(-c3ccccc3)nc12	?	-	-	11.2µM	-
Cc1c(Cl)cccc1NC(=O)Nc1cccc(-c2nnc3n2CCCC3)c1	-	-	-	-	-
COc1ccc(C(=O)N2CCC3(CC2)NCCc2c3[nH]c3ccccc23)cc1	79µM	-	-	-	-
c1ccc(CN2CCC(Oc3nccnc3N3CCc4ccccc43)C2)nc1 (centres undefined)	40µM	-	-	?	-
